Reference: the supplement of paper PMC3545927
This is one part of the list. How many sequences the whole screen found active is unknown.

B1: HC529 (peptide)
chain: CAMMLLISQAAGNASASA
B2: HC1814 (peptide)
chain: CADKMEECSQAGNASASA
B3: HC1543 (peptide)
chain: CARYSAPPGDAGNASASA
B4: FS-534 (peptide)
chain: CAGYELQGREAGNASASA
B5: FS-378 (peptide)
chain: CARYNRPPREAGNASASA
B6: FS-1619 (peptide)
chain: CAYHGRIPREAGNASASA
B7: HC1611 (peptide)
chain: CAEINRVAACAGNASASA
B8: FS-2903 (peptide)
chain: CARDGRYTPCAGNASASA
B9: FS-20 (peptide)
chain: CAEHNRTPREAGNASASA
B10: HC1420 (peptide)
chain: CASKFGYGAKAGNASASA
B11: HC362 (peptide)
chain: CALAPGAKQNAGNASASA
B12: HC2102 (peptide)
chain: CAVVCCSMSQAGNASASA
B13: HC651 (peptide)
chain: CATKLITWGAAGNASASA
B14: HC203 (peptide)
chain: CALYGNEGCGAGNASASA
B15: HC1112 (peptide)
chain: CARRHVGPGEAGNASASA
B16: FS-3063 (peptide)
chain: CARRRRHPDDAGNASASA
B17: FS-1785 (peptide)
chain: CARRRRHPDEAGNASASA
B18: FS-2404 (peptide)
chain: CARRRRHAGEAGNASASA
B19: HC1214 (peptide)
chain: CATDNLKCPCAGNASASA
B20: HC1488 (peptide)
chain: CATEEAIYQCAGNASASA
B21: HC1063 (peptide)
chain: CAQTLLFNILAGNASASA
B22: HC1877 (peptide)
chain: CATTSCSGSWAGNASASA
B23: HC2336 (peptide)
chain: CAEGPCHRPSAGNASASA
B24: FS-338 (peptide)
chain: CAIITRYKRKAGNASASA
B25: FS-3032 (peptide)
chain: CARPYRCKIKAGNASASA
B26: FS-2499 (peptide)
chain: CARPFRSFVPAGNASASA
B27: FS-1402 (peptide)
chain: CARPFRYKRKAGNASASA
B28: HC767 (peptide)
chain: CANSSPPVVPAGNASASA
B29: HC1169 (peptide)
chain: CAGVWRVDGIAGNASASA
B30: HC1961 (peptide)
chain: CANCTTPCSGAGNASASA
B31: FS-2210 (peptide)
chain: CARHARFGKKAGNASASA
B32: FS-1716 (peptide)
chain: CARHRKNVDRAGNASASA
B33: HC1167 (peptide)
chain: CARGYKGVWRAGNASASA
B34: NG5 (peptide)
chain: CAMKYEIASEAGNASASA
B35: FS-3155 (peptide)
chain: CARHARQASEAGNASASA
B36: FS-1953 (peptide)
chain: CARHARNVDRAGNASASA
B37: FS-2356 (peptide)
chain: CARPAREVDRAGNASASA
B38: FS-2469 (peptide)
chain: CARVARTVDRAGNASASA
B39: HC1859 (peptide)
chain: CATPPCSGSWAGNASASA
B40: HC522 (peptide)
chain: CAFLLLADARAGNASASA
B41: HC972 (peptide)
chain: CAPLLYRLGAAGNASASA
B42: HC1440 (peptide)
chain: CAMAKNEVFCAGNASASA
B43: HC312 (peptide)
chain: CAGCNCSIYPAGNASASA

Target: furin, P09958
Sequence (P09958 whole entry): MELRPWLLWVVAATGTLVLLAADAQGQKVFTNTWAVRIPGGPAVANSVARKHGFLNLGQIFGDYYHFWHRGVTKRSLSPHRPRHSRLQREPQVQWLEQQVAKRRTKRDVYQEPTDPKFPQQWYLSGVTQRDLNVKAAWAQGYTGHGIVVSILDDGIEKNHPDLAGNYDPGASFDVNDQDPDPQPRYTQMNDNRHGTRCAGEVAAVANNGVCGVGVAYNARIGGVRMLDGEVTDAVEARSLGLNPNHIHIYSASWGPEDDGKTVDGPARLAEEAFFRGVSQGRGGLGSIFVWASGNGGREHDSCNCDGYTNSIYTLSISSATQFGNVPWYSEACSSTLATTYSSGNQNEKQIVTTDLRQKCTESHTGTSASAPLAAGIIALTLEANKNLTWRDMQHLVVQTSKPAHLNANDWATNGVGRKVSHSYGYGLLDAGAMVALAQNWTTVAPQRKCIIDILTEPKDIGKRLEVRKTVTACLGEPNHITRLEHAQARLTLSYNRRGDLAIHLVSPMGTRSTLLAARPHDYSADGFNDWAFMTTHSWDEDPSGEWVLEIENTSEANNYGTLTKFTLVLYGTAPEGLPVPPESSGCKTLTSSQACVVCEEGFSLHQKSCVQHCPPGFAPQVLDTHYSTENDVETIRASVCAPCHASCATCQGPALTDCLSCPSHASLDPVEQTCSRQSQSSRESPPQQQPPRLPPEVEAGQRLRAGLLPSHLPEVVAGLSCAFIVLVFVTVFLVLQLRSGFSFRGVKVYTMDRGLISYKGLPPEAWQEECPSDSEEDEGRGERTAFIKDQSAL
Assay: furin cleavage Z-score vs untreated control; higher = more cleavage, active = 3.5 or more, inactive = 1 or less, 8 variable residues between constant flanks
Method in brief: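 Peptides 8 residues long, fused to a cDNA oligonucleotide, were fixed to magnetic beads by the N-terminus and exposed to purified furin. The 0.01 ml reactions contained 50 mM HEPES pH 7.5 with CaCl2 and NaCl at 1:10 enzyme:substrate and ran 7.5, 15 or 30 min. For the cleavage Z-score, log counts of sequenced released DNA were compared with furin-free reactions, lowess-adjusted and scaled by median absolute deviation.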

Row | Sequence | furin cleavage Z-score (7.5 min) | furin cleavage Z-score (15 min) | furin cleavage Z-score (30 min)
1 | B1 | -0.436 (inactive) | -0.997 (inactive) | 1.3
2 | B2 | -0.565 (inactive) | 0.769 (inactive) | -0.546 (inactive)
3 | B3 | -1 (inactive) | 0.134 (inactive) | -1.47 (inactive)
4 | B4 | -1.04 (inactive) | -1.1 (inactive) | -1.02 (inactive)
5 | B5 | 9.4 (active) | 8.69 (active) | 7.85 (active)
6 | B6 | 4.85 (active) | 5.6 (active) | 4.92 (active)
7 | B7 | 0.443 (inactive) | -0.785 (inactive) | -0.701 (inactive)
8 | B8 | 0.99 (inactive) | -0.489 (inactive) | -0.0469 (inactive)
9 | B9 | 6.46 (active) | 6.63 (active) | 5.97 (active)
10 | B10 | 0.531 (inactive) | 0.331 (inactive) | -1.23 (inactive)
11 | B11 | 0.735 (inactive) | -0.827 (inactive) | 0.525 (inactive)
12 | B12 | -0.199 (inactive) | 0.851 (inactive) | 0.49 (inactive)
13 | B13 | 0.877 (inactive) | -0.214 (inactive) | -0.337 (inactive)
14 | B14 | -0.0812 (inactive) | 1.22 | 0.228 (inactive)
15 | B15 | -0.341 (inactive) | -0.961 (inactive) | -0.867 (inactive)
16 | B16 | 3.1 | 4.81 (active) | 3.91 (active)
17 | B17 | 5.6 (active) | 5.56 (active) | 4.6 (active)
18 | B18 | 6.46 (active) | 4.9 (active) | 5.66 (active)
19 | B19 | 0.631 (inactive) | -2.12 (inactive) | -1.25 (inactive)
20 | B20 | 0.306 (inactive) | -0.635 (inactive) | 1.07
21 | B21 | 0.309 (inactive) | -0.599 (inactive) | 0.404 (inactive)
22 | B22 | -0.56 (inactive) | -0.299 (inactive) | -0.313 (inactive)

Row | Sequence | furin cleavage Z-score (7.5 min) | furin cleavage Z-score (15 min) | furin cleavage Z-score (30 min)
23 | B23 | 0.811 (inactive) | 0.167 (inactive) | 0.259 (inactive)
24 | B24 | 6.56 (active) | 6.04 (active) | 6.05 (active)
25 | B25 | -0.856 (inactive) | -0.224 (inactive) | 1.6
26 | B26 | 0.343 (inactive) | 1.12 | 0.335 (inactive)
27 | B27 | 7.84 (active) | 8.54 (active) | 7.38 (active)
28 | B28 | -0.356 (inactive) | 1.59 | -0.293 (inactive)
29 | B29 | -0.937 (inactive) | 0.416 (inactive) | -0.826 (inactive)
30 | B30 | -0.578 (inactive) | -3.89 (inactive) | 1.28
31 | B31 | 0.851 (inactive) | -1.52 (inactive) | 1.21
32 | B32 | -0.386 (inactive) | 1.53 | 1.32
33 | B33 | 0.51 (inactive) | 0.617 (inactive) | -0.00561 (inactive)
34 | B34 | -0.26 (inactive) | -1.67 (inactive) | 0.146 (inactive)
35 | B35 | 1.74 | 4.48 (active) | 5.03 (active)
36 | B36 | 6.92 (active) | 10.7 (active) | 9.36 (active)
37 | B37 | 5.34 (active) | 5.29 (active) | 4.96 (active)
38 | B38 | 5.8 (active) | 7.75 (active) | 8.43 (active)
39 | B39 | -0.56 (inactive) | -0.533 (inactive) | -0.721 (inactive)
40 | B40 | -0.934 (inactive) | -0.696 (inactive) | -0.66 (inactive)
41 | B41 | 0.619 (inactive) | -1.01 (inactive) | 0.0559 (inactive)
42 | B42 | 0.471 (inactive) | 0.162 (inactive) | 0.531 (inactive)
43 | B43 | 0.264 (inactive) | -0.894 (inactive) | 0.418 (inactive)
